15 molecules from PubChem BioAssay can be followed below.

For part of these data: Measured potencies and affinities stand elsewhere. Calls of active or inactive are those of the source.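 How the source made its calls, unless noted: active means primary screen inhibitor hit that blocks the TRPC4 channel at some tested dose, yielding a dose curve; inactive means the rest.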

Assay [1] has as its system TRPC4 beta (transient receptor potential cation channel C4), mouse. Put plainly: activators of mouse TRPC4 channel, confirmation, cell-based, Fluo4 calcium, HEK293 TRPC4beta/mu-opioid, duplicates, 10 µM (AID 2426;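 active means fluorescence ratio normalized to control raised more than 50% in primary screen plus both repeat runs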;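 on activation: percent rise of integrated ratio over buffer wells lacking compound which define 0%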). Conditions: Fluo4 calcium fluorescence, at 10 µM; stronger effect = higher value.
The subject of assay [2] is transient receptor potential cation channel C4 beta (TRPC4), mouse. Description: activators of mouse TRPC4 channel, confirmation, cell-based, second round, Fluo4, HEK293 TRPC4beta/mu-opioid, 1 µM (AID 2461;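 active means primary screen active and over 50% activation in each of two duplicate runs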;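 on activation: 0% = wells without test compound as baseline of integrated fluorescence ratio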). As to conditions: Fluo4 calcium fluorescence, at 1 µM; stronger effect = higher value.
Assay [3] concerns TRPC4 (transient receptor potential cation channel C4 beta), mouse. Description: positive allosteric modulators of mouse TRPC4, confirmation, cell-based, second round, Fluo-4, HEK293 TRPC4beta/mu-opioid, 1 µM (AID 2554;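 active means primary screen hit whose fluorescence ratio, in both repeats, exceeds the weak agonist control mean by 3 SD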). As to conditions: DAMGO EC20, Fluo-4 calcium flux, at 1 µM; stronger effect = higher value.
For assay [4], the system named is TRPC4 beta (transient receptor potential cation channel C4), mouse. Description: positive allosteric modulators of mouse TRPC4, confirmation, cell-based, Fluo-4, HEK293 TRPC4beta/mu-opioid (AID 2555;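 active means primary screen hit whose calcium fluorescence ratio, in both repeats, exceeds the weak agonist control mean by 3 SD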). As to conditions: DAMGO EC20, Fluo-4 calcium flux, at 10 µM; stronger effect = higher value.
The target of assay [5] is Short transient receptor potential channel 4 (Mus musculus) (UniProt Q9QUQ5). Description: inhibitors of mouse TRPC4 channel, confirmation, cell-based, Fluo4, HEK293 TRPC4beta/mu-opioid (AID 2636;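 active means calcium signal cut by more than 3 SD below the full-agonist control yet still positive, in both repeats and the earlier primary screen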). Conditions: DAMGO, Fluo4 calcium flux, at 10 µM; stronger effect = higher value.
The target is the same in assay [6]. Description: inhibitors of mouse TRPC4 channel, confirmation, cell-based, second round, Fluo4, HEK293 TRPC4beta/mu-opioid, 1 µM (AID 2637;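 active means calcium signal ratio cut to more than 3 SD under the fully stimulated control mean yet still positive, in both repeats and the primary screen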). As to conditions: Fluo4 calcium flux, DAMGO, at 1 µM; stronger effect = higher value.
The target is the same in assay [7]. Description: TRPC4 positive allosteric modulators, dose response, cell-based, HEK293 TRPC4/mu-opioid, Fluo-4 calcium, EC20 DAMGO (AID 434941;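 active means earlier screen potentiator hit that boosts the TRPC4 ion channel at some dose, with a dose response; inactive means no potentiation, no dose response, or not a prior hit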;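 further: calcium entry triggered by an EC20 dose of DAMGO at the co-expressed mu-opioid receptor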).
The target is the same in assay [8]. Description: mouse TRPC4 channel inhibitors, dose response, cell-based, HEK293 TRPC4/mu-opioid, Fluo-4 calcium (AID 434942).
The target in assay [9] is Short transient receptor potential channel 6 (Mus musculus) (UniProt Q61143). Description: inhibition of mouse TRPC6 channel, confirmation, selectivity assay for TRPC4 inhibitor project, cell-based, HEK293, membrane potential dye, duplicate (AID 434948;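 active means active in primary screen and both duplicates, each dropping signal beyond three positive-control SD with fluorescence still positive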). Conditions: HEK293 TRPC6, membrane potential dye fluorescence, at 10 µM, stimulated with maximal-effect acetylcholine; stronger effect = higher value.

For assay [10] the target is unchanged. Description: activation of mouse TRPC6 channel, confirmation, selectivity assay for TRPC4 activator project, cell-based, HEK293, membrane potential dye, duplicate (AID 434950;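 active means membrane potential signal rise above negative control mean plus 3 SD in both duplicates, also active in the earlier TRPC4 screen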;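 on activation: 0% = buffer only wells and 100% = acetylcholine maximal-effect wells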). As to conditions: HEK293 TRPC6, membrane potential fluorescence, at 10 µM; stronger effect = higher value.
The target is the same in assay [11]. Description: TRPC6 potentiation by TRPC4 potentiator hits, confirmation, selectivity assay for TRPC4 potentiator project, HEK293 cells, membrane potential dye, duplicate (AID 434952;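 active means compound raising the membrane signal above positive-control mean plus 3 SD in both repeats, and a primary screen hit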). Conditions: HEK293 TRPC6, membrane potential dye fluorescence, at 10 µM, maximal acetylcholine added after compound; stronger effect = higher value.
The target in assay [12] is Short transient receptor potential channel 4 (Mus musculus) (UniProt Q9QUQ5). Description: calcium flux activators in TRPC4/5HT1a cells, counter-screen for TRPC4 activator project, cell-based, second counter screen, HEK293 TRPC4/5HT1a, Fluo-4 (AID 434977;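 active means calcium signal rise above buffer-control mean plus 5 SD in both duplicates, and also a hit in the primary screen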;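 on activation: plate controls were assay buffer for no effect and maximal serotonin response for full effect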). Conditions: Fluo-4 calcium flux, at 10 µM; stronger effect = higher value.
The nature of assay [13]: calcium flux inhibitors in TRPC4/5HT1a cells, confirmation, counter-screen for TRPC4 inhibitor project, cell-based, second counter screen, HEK293 TRPC4/5HT1a, Fluo-4 (AID 434978;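 active means primary screen active whose calcium signal fell more than 3 SD beyond the full-serotonin control mean in both duplicate plates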;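 further: serotonin given first at submaximal then at maximal dose after compound preincubation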). Conditions: Fluo-4 calcium flux, at 10 µM, serotonin added to trigger calcium flux; stronger effect = higher value.
In assay [14] the test system is TRPC4 (mouse), co-expressed with 5HT1a in HEK293. Put plainly: calcium flux potentiators in TRPC4/5HT1a cells, confirmation, counter-screen for TRPC4 potentiator project, cell-based, second counter screen, HEK293 TRPC4/5HT1a, Fluo-4 (AID 434979;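 active means signal rise over 3 SD above mean of control wells given weak agonist, in both repeats and first screen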). As to conditions: Fluo-4 calcium flux, at 10 µM, serotonin added at its EC20 dose; stronger effect = higher value.
Assay [15] can be described thus: calcium flux activation in mu-opioid HEK293 cells, confirmation, counter-screen for TRPC4 activator project, cell-based, HEK293 mu-opioid receptor line (AID 449723;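 active means hit in primary screen, with calcium signal over 5 SD above buffer well mean in both duplicates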;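 further: counter screen cells carry the mu-opioid receptor alone and lack TRPC4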). As to conditions: Fluo-4 calcium fluorescence, at 10 µM; stronger effect = higher value.
The nature of assay [16]: calcium flux enhancement in mu-opioid HEK293 cells, confirmation, counter-screen for TRPC4 allosteric potentiator project, cell-based, HEK293 mu-opioid receptor line (AID 449724;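 active means calcium signal rise more than 3 SD above the low-dose agonist control mean, in both duplicate plates and the primary screen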;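 further: HEK293 cells carrying mu-opioid receptor only with no TRPC4 channel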). As to conditions: Fluo-4 calcium flux, at 10 µM, compound added before EC20 DAMGO stimulus; stronger effect = higher value.

Short transient receptor potential channel 6 (Mus musculus), sequence (Q61143 whole entry, looked up): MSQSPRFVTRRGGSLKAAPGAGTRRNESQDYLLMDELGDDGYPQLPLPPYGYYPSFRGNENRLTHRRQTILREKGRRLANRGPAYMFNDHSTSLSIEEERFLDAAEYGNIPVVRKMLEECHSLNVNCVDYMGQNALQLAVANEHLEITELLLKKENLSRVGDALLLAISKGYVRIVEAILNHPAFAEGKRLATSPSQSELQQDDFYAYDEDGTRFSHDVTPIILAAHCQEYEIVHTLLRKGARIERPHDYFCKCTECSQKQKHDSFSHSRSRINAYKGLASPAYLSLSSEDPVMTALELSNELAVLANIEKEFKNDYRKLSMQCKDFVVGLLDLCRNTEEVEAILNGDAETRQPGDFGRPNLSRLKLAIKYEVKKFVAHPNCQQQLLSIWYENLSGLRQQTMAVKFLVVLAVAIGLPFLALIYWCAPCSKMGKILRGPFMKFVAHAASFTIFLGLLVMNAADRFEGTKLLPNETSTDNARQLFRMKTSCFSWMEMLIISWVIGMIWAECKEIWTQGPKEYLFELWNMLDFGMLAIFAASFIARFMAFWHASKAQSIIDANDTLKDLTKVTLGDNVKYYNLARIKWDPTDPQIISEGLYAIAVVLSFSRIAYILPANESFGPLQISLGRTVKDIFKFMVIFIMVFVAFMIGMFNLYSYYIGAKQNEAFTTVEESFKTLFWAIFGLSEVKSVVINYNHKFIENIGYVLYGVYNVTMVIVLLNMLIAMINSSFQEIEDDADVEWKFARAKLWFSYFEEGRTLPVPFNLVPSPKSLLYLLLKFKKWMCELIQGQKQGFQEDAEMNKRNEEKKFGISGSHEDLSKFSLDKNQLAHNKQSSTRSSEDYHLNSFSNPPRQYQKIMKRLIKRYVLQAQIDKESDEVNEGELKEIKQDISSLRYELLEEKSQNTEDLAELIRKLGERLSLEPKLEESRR
Short transient receptor potential channel 4 (Mus musculus), sequence (Q9QUQ5 whole entry, looked up): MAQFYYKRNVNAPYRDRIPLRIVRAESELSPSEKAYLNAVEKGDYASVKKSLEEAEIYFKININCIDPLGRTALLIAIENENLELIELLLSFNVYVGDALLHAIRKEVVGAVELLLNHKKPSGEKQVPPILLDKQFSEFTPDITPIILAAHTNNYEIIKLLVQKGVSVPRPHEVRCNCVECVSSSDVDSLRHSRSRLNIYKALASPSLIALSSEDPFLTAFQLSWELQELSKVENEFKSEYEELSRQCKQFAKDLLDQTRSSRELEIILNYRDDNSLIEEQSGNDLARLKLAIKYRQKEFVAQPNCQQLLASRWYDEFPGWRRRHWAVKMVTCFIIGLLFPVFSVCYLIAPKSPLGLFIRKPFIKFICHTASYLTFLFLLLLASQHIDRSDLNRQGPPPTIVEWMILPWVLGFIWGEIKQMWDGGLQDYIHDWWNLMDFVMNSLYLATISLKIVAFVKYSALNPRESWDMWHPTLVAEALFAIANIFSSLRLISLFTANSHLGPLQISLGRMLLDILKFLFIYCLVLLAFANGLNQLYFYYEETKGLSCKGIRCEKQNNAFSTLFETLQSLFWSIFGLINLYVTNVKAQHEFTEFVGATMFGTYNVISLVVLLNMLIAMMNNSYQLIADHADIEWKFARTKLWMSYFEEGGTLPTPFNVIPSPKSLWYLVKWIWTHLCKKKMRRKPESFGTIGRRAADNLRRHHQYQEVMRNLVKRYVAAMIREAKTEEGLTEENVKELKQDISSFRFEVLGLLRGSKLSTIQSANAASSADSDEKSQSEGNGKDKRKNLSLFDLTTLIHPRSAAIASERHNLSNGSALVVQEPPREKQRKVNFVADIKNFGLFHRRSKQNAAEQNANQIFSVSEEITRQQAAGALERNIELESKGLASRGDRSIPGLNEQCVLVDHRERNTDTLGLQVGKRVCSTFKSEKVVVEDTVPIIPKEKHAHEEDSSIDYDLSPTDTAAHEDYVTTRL

On to `CCc1cc(OCCN(C)C)ccc1Cl`, for which the values for the activation in assay [1], in assay [10] and in assay [12] were 93% (active), 39.5% (active) and 19.9% (active), respectively. Further, the result in [2], in assay [4], in assay [5], in assay [6], in [7] and in assay [8] was inactive. The molecule was called inactive in assay [9], in [11], in assay [13], in [15] and in [16]. The potentiation was 47% (active) in assay [3] and 37.3% (active) in assay [14].
As for `COc1ccc(C(=O)C2CCCN(C3Cc4ccccc4C3)C2)cc1OC` (stereo not given), the figures for the activation in [1], in [10] and in assay [12] were 128% (active), 81.5% (active) and 110% (active), respectively. The result in [2], in assay [3], in assay [4], in [5], in [6] and in assay [7] was inactive. The outcome in assay [8], in assay [9], in [11], in [13], in assay [14] and in assay [15] was inactive. In addition, in [16], the outcome was inactive.
With `CC(C)(C)C(=O)NC(=S)NNC(=O)c1sc2ccccc2c1Cl`, the activation was 323% (active) in [1]; 96% (active) in assay [2]; 36.5% (active) in assay [10]; 148% (active) in assay [12]; 136% (active) in assay [15]. The result in assay [3], in [4], in assay [5], in assay [6], in [7] and in assay [8] was inactive. The call in assay [9], in assay [11], in [13], in assay [14] and in assay [16] was inactive.
With `Clc1cccc(OCCN2CCNCC2)c1`, the activation in assay [1] was 66% (active); in assay [2], 54% (active); in assay [12], 31.1% (active). Besides, the outcome in assay [3], in assay [4], in assay [5], in assay [6], in [7] and in [8] was inactive. Further, the outcome in assay [9], in assay [10], in assay [11], in [13], in [14] and in [15] was inactive. For the same molecule, in [16], the outcome was inactive.
On to `CC1CC(C)CN(CCCNC(=O)c2ccc3c(c2)N(Cc2ccccc2)C(=O)c2ccccc2S3=O)C1` (stereo not given), for which the values for the activation in assay [1], in assay [2] and in assay [12] were 106% (active), 54% (active) and 23.8% (active), respectively. The outcome in [3], in assay [4], in [5], in assay [6], in assay [7] and in assay [8] was inactive. In addition, the molecule was classed as inactive in [9], in [10], in [11], in assay [13], in assay [14] and in assay [15]. Besides, the result in assay [16] was inactive.
Consider `CCn1c(N2CCN(C(=S)NCC(C)C)CC2)nc2ccccc21`, for which the values for the activation in assay [1], in [10] and in assay [12] were 98% (active), 39.5% (active) and 27.9% (active), respectively. Besides, the result in [2], in assay [3], in assay [4], in [5], in [6] and in [7] was inactive. Moreover, the result in assay [8], in assay [9], in assay [11], in assay [13], in assay [14] and in assay [15] was inactive. In addition, in assay [16], the outcome was inactive.
As for `COc1cccc(C(=O)NC2CCCN(C3Cc4ccccc4C3)C2)c1OC` (stereo not given), the activation in assay [1] was 132% (active); in assay [10], 57.5% (active); in assay [12], 82.8% (active). Further, the outcome in assay [2], in [3], in assay [4], in assay [5], in assay [6] and in assay [7] was inactive. For the same molecule, the outcome in assay [8], in assay [9], in [11], in assay [13], in [14] and in [15] was inactive. For the same molecule, the outcome in assay [16] was inactive.
As for `O=C(O)C1C2C=CC(C2)C1C(=O)N1CCN(C/C=C/c2ccccc2)CC1` (stereo not given), the activation in assay [1] is 71% (active); in assay [10], 26% (active); in assay [12], 12.8% (active). The outcome in [2], in assay [3], in assay [4], in assay [5], in assay [6] and in assay [7] was inactive. Besides, the result in [8], in [9], in assay [11], in assay [13], in assay [14] and in [15] was inactive. Moreover, the result in assay [16] was inactive.
As to `CCN1CCN(c2ncnc3sc(C)c(-c4ccccc4)c23)CC1`, the activation in assay [1] is 107% (active). In addition, the result in [2], in assay [3], in assay [4], in [5], in assay [6] and in [7] was inactive. Besides, the outcome in assay [8], in [9], in [10], in assay [11], in assay [12] and in [13] was inactive. Besides, the outcome in assay [14], in assay [15] and in assay [16] was inactive.
For the molecule `O=C(CCCCn1c(=O)[nH]c2ccccc2c1=O)NC1CCN(Cc2ccccc2)CC1`, the result in assay [1], in [2], in assay [3], in assay [4], in [5] and in assay [6] was inactive. Also, the outcome in assay [7], in assay [8], in assay [9], in assay [11], in [12] and in assay [13] was inactive. The result in assay [14], in assay [15] and in assay [16] was inactive. The activation in assay [10] is 35% (active).
In the case of `COC(=O)C1CCN(Cc2cn(-c3ccccc3)nc2-c2ccc3c(c2)OCO3)CC1`, the outcome in [1], in assay [2], in [3], in assay [4], in [5] and in assay [6] was inactive. Also, the outcome in assay [7], in [8], in assay [9], in assay [11], in assay [12] and in [13] was inactive. The outcome in assay [14], in assay [15] and in [16] was inactive. The activation in assay [10] was 45% (active).
On to `O=C(O)C1C2C=CC(C2)C1C(=O)NC1CCN(Cc2ccccc2)CC1` (stereo not given), for which the activation was 155% (active) in assay [1], 32% (active) in assay [10] and 44.3% (active) in assay [12]. In addition, the outcome in [2], in [3], in assay [4], in [5], in [6] and in assay [7] was inactive. Also, the outcome in [8], in assay [9], in assay [11], in assay [13], in assay [14] and in [15] was inactive. The outcome in assay [16] was inactive.
As to `CC(C)(C)c1cc(O)c(C(C)(C)C)cc1O`, the activation in assay [1] is 100% (active); in [12] it was 55.9% (active); in assay [15], 47.1% (active). Moreover, the outcome in assay [2], in [3], in assay [4], in assay [5], in assay [6] and in assay [7] was inactive. In addition, the result in [8], in assay [9], in assay [10], in [11], in assay [13] and in assay [14] was inactive. Further, the outcome in [16] was inactive.
With `CN(C)C(CNC(=S)Nc1ccccc1Cl)c1cccnc1` (stereo not given), the activation in [1] is 109% (active); in [2], 144% (active). The result in assay [3], in assay [4], in assay [5], in assay [6], in assay [7] and in assay [8] was inactive. The molecule was called inactive in [9], in assay [10], in [11], in assay [12], in assay [13] and in assay [14]. In addition, the outcome in assay [15] and in assay [16] was inactive.
Take `O=[N+]([O-])c1cc(C(F)(F)F)ccc1N1CCCNCC1`: the activation in [1] is 77% (active); in assay [12], 30.2% (active). Also, the outcome in assay [2], in assay [5], in [6], in assay [7], in assay [8] and in [9] was inactive. Also, the molecule was called inactive in [10], in assay [11], in assay [13], in assay [15] and in assay [16]. Besides, the potentiation in [3] is 21% (active); in assay [4], 26% (active); in assay [14], 30.6% (active).
